Data on seven compounds can be found in PubChem BioAssay.

By viability is commonly meant a read-out of living cells in per cent, often relative to untreated cells. The inhibition is the change of the read-out against control, counted positive when it falls.

The nature of experiment [1]: liver-stage malaria parasite growth inhibition, primary screen, cell-based, HepG2, luciferase luminescence, HepG2 viability (AID 624349; in the data active = parasite load remaining mostly below about 12%, no sharp cut-off; inactive = mostly above about 10%;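 also: 100% = mean of DMSO negative control wells on the same plate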). To be noted: P. berghei liver stage in HepG2, luciferase luminescence, concentration not given here; parasite load remaining: stronger effect = lower value; viability: measured here: HepG2 viability without parasites.
The nature of experiment [2]: Cy5 fluorescence interference with SSB-bound oligo, artefact control for HCV NS3 helicase inhibitor project, biochemical, NIH Clinical Collection, E. coli SSB (AID 743268; call rule not given here).
Experiment [3] concerns Hepatitis C virus NS3 helicase. As to the kind of experiment: HCV NS3 helicase inhibitors, primary screen, biochemical, fluorescence polarization, NIH Clinical Collection (AID 743270; call rule not given here). The settings on record: NS3 helicase binding to Cy5-dT15 DNA, stronger effect = higher value, concentration not given here. (In general: In fluorescence polarisation assays a small probe gives low polarisation when free and higher when bound to something large.)

In experiment [4] the target is Single-stranded DNA-binding protein (Escherichia coli (strain K12)) (UniProt P0AGE0). As to the kind of experiment: E. coli SSB displacement from DNA, counter-screen for HCV NS3 helicase inhibitor project, biochemical, fluorescence polarization, NIH Clinical Collection (AID 743271; in the data active = inhibition above about 28%). To be noted: stronger effect = higher value, concentration not given here.
The nature of experiment [5]: fluorescence interference in NS3h assay format, artefact control for HCV NS3 helicase inhibitor project, biochemical, NIH Clinical Collection (AID 743272; call rule not given here;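 also: HCV NS3 helicase with a Cy5 labelled single stranded DNA probe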). To be noted: fluorescence interference counterscreen, stronger effect = lower value.
Experiment [6] can be described thus: modulation of C. elegans fzo-1 (AID 1259413; call rule not given here;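 also: fzo-1 mutant C. elegans worms in liquid wells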). To be noted: C. elegans fzo-1 modulator screen, mean read-out; stronger effect = higher value.
Experiment [7] in a line: sensitizers of A549 cells to miR-34 induction, primary screen, imaging, A549 dox-inducible miR-34, nuclei and caspase counts (AID 1347080;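 active = compounds whose cell count with miR-34 switched on is under 0.7 times the count with it off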). To be noted: A549 miR-34 inducible, Hoechst nuclei count, 48 h.
Experiment [8] in a line: survival rescue of mitochondrial mutant cells in low glucose, primary screen, MELAS cybrids, Rieske KO mouse fibroblasts, CellTiter-Glo (AID 1508586;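 active = mean z-score across replicates of 1.96 or higher in either the MELAS or the Rieske mutant cell line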;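 also: z relative to plate mean and SD of compound and empty wells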). On the technique in general: Cellular ATP, detected with luciferase, serves as a proxy for viable cell number.
A short description of experiment [9]: viability rescue of complex I mutant cybrids, primary screen, cell-based, galactose medium, ATP luminescence (AID 1645843;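 active = z-score of at least 1.8 in each of two replicates, scored against plate mean and spread of sample wells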;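 also: positive z means more ATP and so rescue of galactose-driven cybrid death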). The settings on record: complex I mutant cybrid cells, 72 h, stronger effect = higher value.
Experiment [10] relates to F380Y. As to the kind of experiment: modulators of BK channel variants, profiling panel, selectivity assay, cell-based, U2OS BacMam, thallium flux, beta subunits (AID 1259406).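 Also: initial slope of Thallos dye fluorescence rise after thallium is added; log ratio against the mean of 0.3% DMSO vehicle wells on the same plate.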 The settings on record: at 30 µM.
Experiment [11] has as its system F380Y/beta1. The experiment is described as above. To be noted: at 30 µM.
In experiment [12] the test system is F380Y/beta2Delta. Described as above. The settings on record: at 30 µM.
Experiment [13] concerns F380Y/beta4. The experiment is described as above. The settings on record: at 30 µM.
Experiment [14] has as its target Calcium-activated potassium channel subunit alpha-1 (Homo sapiens) + Leucine-rich repeat-containing protein 26 (Homo sapiens) (UniProt Q12791+Q2I0M4). Described as above. To be noted: F380Y/Slo1WT/gamma1, at 30 µM.
Experiment [15] deals with R275C. The experiment is described as above. The settings on record: at 30 µM.
The subject of experiment [16] is R275C/beta1. Described as above. To be noted: at 30 µM.
Experiment [17] has as its system R275C/beta2Delta. The experiment is described as above. The settings on record: at 30 µM.
In experiment [18] the test system is R275C/beta4. Described as above. To be noted: at 30 µM.
Experiment [19] concerns R275C/Slo1WT/beta2. Described as above. To be noted: at 30 µM.
Setting [20] is: stronger effect = lower value, cell number ratio, induced over uninduced.
Setting [21] is: measured here: relative caspase fold change +Dox/-Dox.
Where [22] appears, read: measured here: total cells with miR-34 induction, stronger effect = lower value.
[23] abbreviates: measured here: total cells without miR-34 induction.
Where [24] appears, read: MELAS cybrid survival, CellTiter-Glo 48 h, stronger effect = higher value.
Where [25] appears, read: Rieske KO mouse fibroblast survival, CellTiter-Glo 72 h.

“And” between values parts separate entries of the source, which are not always exact repeats. Equal entries are not always repeated. The source made the active and inactive calls.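 The calls were made as follows, unless noted: active = thallium flux through the channel raised or lowered by more than 3 SD from vehicle-only wells, actives on both sides; inactive = the rest.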

Calcium-activated potassium channel subunit alpha-1 (Homo sapiens) + Leucine-rich repeat-containing protein 26 (Homo sapiens), sequence (Q2I0M4 whole entry, looked up, one chain of several): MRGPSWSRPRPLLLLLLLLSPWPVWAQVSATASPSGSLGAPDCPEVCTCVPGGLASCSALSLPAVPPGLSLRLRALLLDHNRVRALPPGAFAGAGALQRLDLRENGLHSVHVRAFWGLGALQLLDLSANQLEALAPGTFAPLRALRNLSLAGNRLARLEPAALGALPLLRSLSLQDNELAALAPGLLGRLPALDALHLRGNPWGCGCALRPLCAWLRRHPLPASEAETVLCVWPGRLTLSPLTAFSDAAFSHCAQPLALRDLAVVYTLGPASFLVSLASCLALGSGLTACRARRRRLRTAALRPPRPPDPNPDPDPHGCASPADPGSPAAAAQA

With `CC(=O)NC[C@H]1CN(c2ccc(N3CCOCC3)c(F)c2)C(=O)O1`, in experiment [1], the parasite load remaining is 99.9% (inactive) and 45% (inactive). In addition, the viability in experiment [1] is 74.1% and 114%. In addition, the fluorescence ratio in experiment [2] was 1.07 (inactive); in [5], 1.04 (inactive). Moreover, the inhibition in experiment [3] was 6.73% (inactive); in experiment [4], 2.21% (inactive). Besides, in experiment [6], the mean signal is 269 (inactive). Moreover, the fold change in experiment [7] (setting [20]) was 1.08 (inactive) and 0.926 (inactive); in [7] (setting [21]), 1.57 and 0.639. Moreover, the cell count was 10400 and 9730 in experiment [7] (setting [22]); 9600 and 10500 in experiment [7] (setting [23]). Besides, the z-score is -0.794 (inactive) and 0.174 (inactive) in experiment [8] (setting [24]); -2.51 and -1.01 in experiment [8] (setting [25]); 1.22 (inactive) and -0.185 (inactive) in experiment [9]. In addition, the log fold change Tl+ flux was 0.0386 (inactive) in experiment [10]; 0.0152 (inactive) in [11]; -0.0137 (inactive) in experiment [12]; -0.01 (inactive) in [13]; -0.0237 (inactive) in experiment [14]; -0.0414 (inactive) in experiment [15]. For the same compound, the log fold change Tl+ flux in experiment [16] was 0.0265 (inactive); in experiment [17] it was 0.023 (inactive); in [18], 0.00539 (inactive); in experiment [19], 0.0288 (inactive).
With `O=C(ON(C(=O)c1ccc(F)cc1)C1C2CC3CC(C2)CC1C3)c1ccc(F)cc1` (stereo unspecified), the log fold change Tl+ flux in experiment [10] was 0.0231 (inactive); in [11], -0.0234 (inactive); in experiment [12], 0.00474 (inactive); in [13], 0.0374 (inactive); in experiment [14], 0.0901 (inactive); in [15] it was 0.0436 (inactive). The log fold change Tl+ flux was -0.0159 (inactive) in experiment [16], 0.00798 (inactive) in experiment [17], 0.0539 (inactive) in [18] and 0.0295 (inactive) in experiment [19].
For the compound `CC1CC2C3CCC4=CC(=O)C=CC4(C)[C@@]3(Cl)C(O)CC2(C)C1(O)C(=O)CO` (stereo partly specified), the parasite load remaining in [1] is 68.1% (inactive). Moreover, in [1], the viability is 67.8%. The fluorescence ratio in [2] was 0.98 (inactive); in [5], 0.95 (inactive). Besides, the inhibition in [3] was -0.22% (inactive); in [4], -1.97% (inactive). Also, in experiment [6], the mean signal is 282 (inactive). Further, the fold change is 0.839 (inactive) in experiment [7] (setting [20]) and 1.07 in experiment [7] (setting [21]). The figures for the cell count in experiment [7] (setting [22]) and in [7] (setting [23]) were 7120 and 8490, respectively. Further, the z-score in experiment [9] is 1.36 (inactive). The log fold change Tl+ flux in experiment [10] is 0.104 (inactive); in [11] it was 0.0975 (active); in [12], -0.00287 (inactive); in experiment [13], 0.0497 (inactive); in experiment [14], 0.0373 (inactive); in experiment [15] it was -0.0315 (inactive). Moreover, the log fold change Tl+ flux was 0.106 (active) in experiment [16], 0.0411 (inactive) in experiment [17], 0.0585 (inactive) in experiment [18] and 0.0245 (inactive) in experiment [19].
Turning to `CC(C)(C)NC(=O)[C@@H]1C[C@@H]2CCCC[C@@H]2CN1C[C@@H](O)[C@H](Cc1ccccc1)NC(=O)[C@H](CC(N)=O)NC(=O)c1ccc2ccccc2n1`, the parasite load remaining in experiment [1] is 82.5% (inactive) and 52% (inactive). Moreover, the viability in experiment [1] is 75.6% and 103%. Also, the results for the fluorescence ratio in experiment [2] and in [5] were 1.02 (inactive) and 1.01 (inactive), respectively. The inhibition is 2.77% (inactive) in [3] and 12.2% (inactive) in experiment [4]. For the same compound, the mean signal in [6] is 234 (inactive). Further, the fold change in experiment [7] (setting [20]) was 0.908 (inactive); in experiment [7] (setting [21]) it was 0.962. The cell count in [7] (setting [22]) was 8420; in experiment [7] (setting [23]) it was 9260. Further, the z-score in experiment [8] (setting [24]) is -0.0678 (inactive); in [8] (setting [25]), -1.19. Further, the log fold change Tl+ flux in [10] was -0.12 (active); in experiment [11], -0.0774 (inactive); in experiment [12], -0.2 (active); in experiment [13] it was -0.072 (inactive); in experiment [14], -0.0094 (inactive); in experiment [15], -0.273 (active). The log fold change Tl+ flux in [16] is 0.138 (active); in [17], -0.11 (active); in [18] it was 0.0316 (inactive); in experiment [19], -0.0147 (inactive).
On to `O=C(NC(CO)C(O)c1ccc([N+](=O)[O-])cc1)C(Cl)Cl` (stereo unspecified), for which the parasite load remaining in [1] was 48.8% (inactive). The viability in experiment [1] was 87.3%. Further, the fluorescence ratio in experiment [2] was 0.1 (active); in [5], 1.03 (inactive). Moreover, the inhibition is -4.09% (inactive) in experiment [3] and 4.1% (inactive) in experiment [4]. In addition, the mean signal in experiment [6] was 263 (inactive). The fold change in [7] (setting [20]) is 0.967 (inactive) and 0.86 (inactive); in experiment [7] (setting [21]) it was 1.3 and 1.21. The cell count in [7] (setting [22]) is 7650 and 7730; in experiment [7] (setting [23]), 7910 and 8980. For the same compound, the z-score was -0.304 (inactive) in experiment [8] (setting [24]), 0.499 in experiment [8] (setting [25]) and 0.48 (inactive) in experiment [9]. For the same compound, the log fold change Tl+ flux was -0.0332 (inactive) in experiment [10]; 0.0194 (inactive) in [11]; -0.0071 (inactive) in experiment [12]; 0.000156 (inactive) in experiment [13]; 0.0379 (inactive) in experiment [14]; -0.0175 (inactive) in [15]. Moreover, the log fold change Tl+ flux in [16] was -0.0341 (inactive); in [17], -0.00719 (inactive); in experiment [18], 0.0483 (inactive); in experiment [19] it was 0.0603 (inactive).
Take `CCCCc1nc(Cl)c(CO)n1Cc1ccc(-c2ccccc2-c2nnn[nH]2)cc1`: in [1], the parasite load remaining was 81.8% (inactive) and 40.5% (inactive). Further, the viability in [1] was 76.8% and 103%. For the same compound, the fluorescence ratio in experiment [2] is 1.01 (inactive); in experiment [5] it was 0.93 (inactive). Further, the inhibition in [3] was -1.19% (inactive); in [4] it was 2.21% (inactive). Besides, in experiment [6], the mean signal was 250 (inactive). In addition, the fold change in [7] (setting [20]) is 0.917 (inactive) and 0.788 (inactive); in [7] (setting [21]) it was 2.6 and 1.84. Moreover, the cell count is 9420 and 8200 in experiment [7] (setting [22]); 10300 and 10400 in [7] (setting [23]). In addition, the z-score in [8] (setting [24]) is -0.447 (inactive); in [8] (setting [25]) it was -1.13; in experiment [9], 0.965 (inactive) and 0.025 (inactive). In addition, the log fold change Tl+ flux in experiment [10] was -0.0174 (inactive); in [11], 0.0224 (inactive); in experiment [12], -0.000818 (inactive); in [13], 0.0154 (inactive); in experiment [14], 0.0245 (inactive); in experiment [15], -0.0209 (inactive). Moreover, the log fold change Tl+ flux in experiment [16] was 0.00988 (inactive); in [17], 0.0215 (inactive); in experiment [18], 0.039 (inactive); in experiment [19] it was -0.0136 (inactive).
Consider `COc1cc(C)c(/C=C/C(C)=C/C=C/C(C)=C/C(=O)O)c(C)c1C`, for which, in experiment [1], the parasite load remaining was 45.7% (inactive). Also, the viability in [1] worked out at 100%. The fluorescence ratio in [2] is 1.04 (inactive); in experiment [5] it was 1 (inactive). The inhibition in experiment [3] is 4.09% (inactive); in [4] it was 4.1% (inactive). Besides, in experiment [6], the mean signal is 260 (inactive). Also, the fold change was 0.995 (inactive) in experiment [7] (setting [20]) and 2.52 in [7] (setting [21]). In addition, the cell count in experiment [7] (setting [22]) and in experiment [7] (setting [23]) was 10300 each time. Moreover, the z-score was 0.713 (inactive) in [8] (setting [24]), 1.44 in [8] (setting [25]) and -0.775 (inactive) in experiment [9]. Moreover, the log fold change Tl+ flux in experiment [10] was -0.0381 (inactive); in [11], 0.176 (active); in [12], 0.35 (active); in [13] it was 0.0442 (inactive); in experiment [14], 0.229 (active); in [15], -0.0134 (inactive). For the same compound, the log fold change Tl+ flux in [16] was 0.389 (active); in [17], 0.261 (active); in [18], 0.228 (active); in experiment [19], -0.0131 (inactive).
